This is a sample that favours compounds with a hit; in the whole collection about 0.9% have one here.
gsp antagonist: antagonists of gsp mutant (McCune-Albright syndrome); gsp-mutant cells, cAMP HTRF, 30 min; Potency, µM (highest dose often 76.9 µM), without a hit: at the highest dose activity change, negative = inhibition, most hits filed as inhibitors; 0.4% of 340,000 active; calls by dose curve; cell line not stated here;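 note: intracellular cAMP measured with PDE inhibitor Ro 20-1724 present during compound exposure; potency is the fitted concentration of half-maximal effect; % is set by controls: 0 for no effect and ±100 for the full control effect; nearly all actives have a fitted effect of over 65% in size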
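Cells, 2000/well, grown 16–24 h in DMEM 10% FBS with 0.5 mg/ml G418, then compounds plus […] (300 uM addition stock), 30 min at 37C. cAMP read by HTRF (cAMP-d2 and anti-cAMP antibody-K in lysis buffer) after 30 min RT.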
gsp ag: gsp mutant agonism; gsp mutant cells, cAMP HTRF, 30 min; Potency, µM (doses to about 76.9 µM), for inactives: at the highest dose activation (cAMP increase), most hits filed as activators; 0.13% of 340,000 active; AID 624287; active = well fitted activation curve with a large enough effect; inconclusive = small, poorly fitted or top-dose-only effect, or another doubt; inactive = no such curve, though single readings can be large or run the other way; cell line not stated here;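 note: phosphodiesterase inhibitor Ro 20-1724 added with compounds to block cAMP breakdown; potency is the fitted concentration of half-maximal effect; nearly all actives have a fitted effect of over 60% in size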
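Cells in DMEM/10% FBS with G418 were pretreated with compounds in DMSO plus […] (300 uM stock) for 30 min at 37C. cAMP was measured by HTRF (cAMP-d2 plus anti-cAMP antibody-K) after 30 min at room temperature.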
RXFP1 ag: activates the human relaxin receptor RXFP1. HEK293T-RXFP1 cAMP TR-FRET, 30 min; response scale: percent of porcine relaxin response, buffer zero. Potency, µM (series often up to 57.5 µM), for the others: at the highest dose activation, actives largely listed as activators. 0.3% of 370,000 active; active = well fitted activation curve with a large enough effect; inconclusive = small, poorly fitted or top-dose-only effect; note: potency is the fitted concentration of half-maximal effect; % is set by controls: 0 for no effect and ±100 for the full control effect; nearly all actives have a fitted effect of over 60% in size
Target sequence (Q9HBX9 whole entry, looked up): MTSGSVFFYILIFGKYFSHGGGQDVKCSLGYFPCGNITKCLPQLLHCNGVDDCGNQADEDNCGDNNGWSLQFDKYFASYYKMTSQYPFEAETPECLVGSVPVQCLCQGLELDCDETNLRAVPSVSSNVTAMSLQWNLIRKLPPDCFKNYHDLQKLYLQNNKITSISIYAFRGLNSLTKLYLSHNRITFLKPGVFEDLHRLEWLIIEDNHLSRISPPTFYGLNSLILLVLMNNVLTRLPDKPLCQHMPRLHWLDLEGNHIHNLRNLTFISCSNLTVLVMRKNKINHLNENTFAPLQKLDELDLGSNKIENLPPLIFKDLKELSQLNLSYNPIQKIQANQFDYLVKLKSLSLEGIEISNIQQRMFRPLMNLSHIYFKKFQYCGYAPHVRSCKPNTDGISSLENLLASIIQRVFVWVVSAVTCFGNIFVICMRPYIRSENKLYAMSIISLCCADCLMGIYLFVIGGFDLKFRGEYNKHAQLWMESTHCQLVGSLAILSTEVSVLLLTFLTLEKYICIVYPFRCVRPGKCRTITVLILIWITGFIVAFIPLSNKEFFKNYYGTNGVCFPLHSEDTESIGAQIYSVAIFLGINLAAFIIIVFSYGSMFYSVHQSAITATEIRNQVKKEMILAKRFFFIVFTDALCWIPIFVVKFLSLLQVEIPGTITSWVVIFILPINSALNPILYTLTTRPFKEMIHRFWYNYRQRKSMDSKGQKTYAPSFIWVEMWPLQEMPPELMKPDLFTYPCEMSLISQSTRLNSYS
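HEK293 cells stably expressing RXFP1, treated 30 min at 37C with compounds plus PDE4 inhibitor Ro 20174; cAMP measured by HTRF TR-FRET. Normalized to buffer and 29 nM porcine relaxin; EC50 by Hill fit.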
RXFP1 antagonist: antagonists of human relaxin receptor RXFP1; AID 1259400; 0.59% of 350,000 active; HEK293-RXFP1, relaxin-stimulated cAMP HTRF, 30 min; hits give low values; activity change, negative = inhibition, % at 57.5 µM;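 active = activity change of -60% or lower, but not beyond a set lower limit; inconclusive = change between -60% and -40%, or beyond the set limit; inactive = change above -40%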; note: % is set by controls: 0 for no effect and ±100 for the full control effect
Starred values were filed as active, the others as inactive; ? = inconclusive; . = no result shown; [ ] = remark or other dose.

SMILES | gsp antagonist | gsp ag | RXFP1 ag | RXFP1 antagonist
O=C(CCCn1c(=S)[nH]c2ccccc2c1=O)NC1CCCCC1 | 8% | 21% | 3% | -111*
Cc1nn2c(NCCOCCO)c3c(nc2c1-c1ccccc1)CCCC3 | -12% | 1% | 0% | -5
CCC1CCCCN1S(=O)(=O)c1ccc(NC(=O)c2nc(S(C)(=O)=O)ncc2Cl)cc1 (centres undefined) | ? | -5%[15.4 µM] | 3% | ?
COC(=O)[C@H](C)NC(=O)Nc1ccc(S(N)(=O)=O)cc1 | 6% | 5% | -2% | -10
COc1ccc(NC(=O)CSc2ccc3nnc(-c4ccccn4)n3n2)cc1OC | 2% | ? | 0% | 3
COc1ccc(CCNC(=O)c2cc(S(=O)(=O)N3CCC4(CC3)OCCO4)ccc2F)cc1OC | 11µM* | ? | -2% | -23
CCOC(=O)Cc1nnc2c(Nc3ccc(Cl)cc3)nc3nonc3n12 | 35µM* | 6% | 1% | -14
O=C(Nc1ccccc1Br)c1ccc(N2CCCC2=O)cc1 | -1% | 3% | 1% | -2
CC1CCCN(c2nc(-c3ccccc3O)nc3ccccc23)C1 (centres undefined) | . | . | 4% | .
CC(=O)N(C1CC(C)C(C#N)(C#N)C1(C#N)C#N)N(C)C (centres undefined) | 11% | 4%[15.4 µM] | 2% | -19
O=C(/C=C/c1ccccc1Cl)c1cccnc1 | 2% | 0% | 2% | -72*
Cc1ccc(NC(=O)c2ccc3c(SCC(=O)O)c4c(nc3c2)CCCC4)c(Br)c1 | -22% | 13µM* | 11% | 19
CCN(CC)S(=O)(=O)c1ccc(C(=O)Nc2ccc(Cc3ccncc3)cc2)cc1 | 50µM* | 35% | 0% | -20
Cc1ccc2nc(-c3ccccc3)cc(C(=O)N(C)CC(=O)Nc3ccccc3Br)c2c1 | ? | 11%[15.4 µM] | 0% | -75*
O=C(Nc1ccc(S(=O)(=O)N2CCOCC2)cc1)c1cccnc1 | 4% | -2%[15.4 µM] | 0% | -8
COC(=O)c1ccc2c(=O)n(-c3ccccc3)c(=S)[nH]c2c1 | -13% | -33% | -1% | -99*
CN(CCC#N)C(=O)CSc1ncnc2sc(-c3ccccc3)cc12 | -32% | -7% | 3% | -6
Cc1ccc2[nH]cc(C(c3ccccc3)c3ccc(C)s3)c2c1 (centres undefined) | . | . | 1% | ?
Cc1ccc(C(C)(C)C)cc1S(=O)(=O)Nc1cccc(C(=O)N2CCN(c3ccccn3)CC2)c1 | 40µM* | -19% | 1% | ?
CC1=C(c2ccc(C)c(C)c2)S(=O)(=O)N(Cc2ccc(C(=O)NCc3ccc(C)cc3)cc2)C1=O | . | . | 1% | -2
CC(=O)/C=C/C=C1/C2CCC(C2)C1(C)C (centres undefined) | . | . | . | -20
O=C(COc1ccccc1[N+](=O)[O-])OCC(=O)c1ccc(Br)s1 | 22% | 10µM* | . | 15
CCN1CCN(c2ccc(S(=O)(=O)N3CCOCC3)cc2NC(=O)c2ccc(C(F)(F)F)cc2)CC1 | -2% | 9%[15.4 µM] | 1% | -1
CCOC(=O)N1CCN(C(=O)CCS(=O)(=O)c2ccc3c(c2)CC(C)N3C(=O)CC)CC1 (centres undefined) | ? | 9% | 2% | -92*
CCOC(=O)c1cccc(NC(=O)Cn2c(=O)nc(-c3ccccc3)c3ccccc32)c1 | . | . | 10% | -10
SMILES | gsp antagonist | gsp ag | RXFP1 ag | RXFP1 antagonist
COc1ccccc1N1CCN(C(=O)c2cc3c(C)nc4ccccc4c3o2)CC1 | -27% | 7% | 1% | -62*
C=CCOc1ccc(C2C(C(=O)c3ccco3)=C(O)C(=O)N2c2nnc(C)s2)cc1 (centres undefined) | -10% | 45%[15.4 µM] | 14µM* | -6
COc1ccccc1N1CCN(C(=S)Nc2ccc(S(=O)(=O)N3CCOCC3)cc2)CC1 | 32µM* | 4%[15.4 µM] | 2% | -5
COc1ccc(CCNC(=O)Cn2c(=O)n(-c3ccc(OC)c(OC)c3)c(=O)c3ccccc32)cc1OC | . | . | 6% | .
CC(CCc1ccccc1)NC(=O)COC(=O)c1ccc(S(C)(=O)=O)c([N+](=O)[O-])c1 (centres undefined) | ? | 3%[15.4 µM] | 0% | -89*
COC(=O)c1c(NC(=O)CCCOc2ccccc2C)sc2c1CCC2 | . | . | 5% | -11
O=C(NCC(=O)N1CCCCC1)c1sc2ccccc2c1Cl | 5% | 20% | 0% | 9
Cn1c(=O)c([N+](=O)[O-])c(-n2ccnc2)c2ccccc21 | ? | -4%[15.4 µM] | 2% | -110*
CCOC(=O)c1sc2nc(NC(=O)C3CC3)sc2c1C | 5% | 16% | -1% | 1
COc1ccc(-c2cn3nc(N4CCCC(C(=O)Nc5cc(C)ccc5C)C4)sc3n2)cc1 (centres undefined) | . | . | -1% | -5
Cc1c(N=Nc2c(-c3ccc([N+](=O)[O-])cc3)[nH]n(C(N)=S)c2=O)cccc1[N+](=O)[O-] | 8.9µM* | -16% | -2% | -24

Source: PubChem (National Center for Advancing Translational Sciences (NCATS))
